The values below come from publication PMC8384837, “Expanding the binding specificity for RNA recognition by a PUF domain”.

Common to all, as to test: yeast three-hybrid, YBZ-1, SC-Leu-His + 0.5 mM 3-AT, 4 days
Holding throughout (settings): tags: N-Gal4 AD-HA kept; label: inside an RPR1-promoter hybrid RNA with tandem MS2 sites; ssRNA

One assay concerns the target PUM1 PUF domain R4-DWA (Homo sapiens, UniProt Q14671 828-1176, N971D;H972W;Q975A). The essentials:
(§1)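 Repeat regions from input (SC-Leu) and selection (SC-Leu-His + 0.5 mM 3-AT) plates were PCR-amplified and Illumina-sequenced after four days of growth. The cells were strain YBZ-1 with a LexA–MS2 coat fusion and a HIS3 reporter, co-expressing Pumilio-1 PUF domain libraries and matching RNA elements from a centromeric plasmid. The interaction score is the log change in variant frequency from input to selection, taken in log2 with a pseudocount of 1 for absent variants.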

The target of the next assay is PUM1 PUF domain R5-GKS (Homo sapiens, UniProt Q14671 828-1176, C1007G;R1008K;Q1011S). The essentials: as §1
The target in the next assay is PUM1 PUF domain R5-RQA (Homo sapiens, UniProt Q14671 828-1176, C1007R;R1008Q;Q1011A). The essentials:
as §1

Another assay has as its target PUM1 PUF domain R3-EWV (Homo sapiens, UniProt Q14671 828-1176, C935E;R936W;Q939V). The essentials: as §1
A further assay concerns the target PUM1 PUF domain R3-YCG (Homo sapiens, UniProt Q14671 828-1176, C935Y;R936C;Q939G). The essentials: as §1
The target in a further assay is PUM1 PUF domain R3-GWP (Homo sapiens, UniProt Q14671 828-1176, C935G;R936W;Q939P). The essentials:
as §1

In a further assay the target is PUM1 PUF domain R3-AIE (Homo sapiens, UniProt Q14671 828-1176, C935A;R936I;Q939E). The essentials: as §1
Another assay concerns the target PUM1 PUF domain R3-ARI (Homo sapiens, UniProt Q14671 828-1176, C935A;Q939I). The essentials: as §1
The next assay deals with PUM1 PUF domain R3-RIY (Homo sapiens, UniProt Q14671 828-1176, C935R;R936I;Q939Y). The essentials: as §1
Another assay deals with PUM1 PUF domain R1-QRR (Homo sapiens, UniProt Q14671 828-1176, S863Q;Q867R). The essentials:
as §1

For another assay, the target named is PUM1 PUF domain R1-VKR (Homo sapiens, UniProt Q14671 828-1176, S863V;R864K;Q867R). The essentials: as §1
Another assay concerns the target PUM1 PUF domain R1-QIR (Homo sapiens, UniProt Q14671 828-1176, S863Q;R864I;Q867R). The essentials:
as §1

A further assay deals with T1, PUM1 PUF domain R6-TWG (Homo sapiens, UniProt Q14671 828-1176, N1043T;Y1044W;Q1047G).
T1 sequence: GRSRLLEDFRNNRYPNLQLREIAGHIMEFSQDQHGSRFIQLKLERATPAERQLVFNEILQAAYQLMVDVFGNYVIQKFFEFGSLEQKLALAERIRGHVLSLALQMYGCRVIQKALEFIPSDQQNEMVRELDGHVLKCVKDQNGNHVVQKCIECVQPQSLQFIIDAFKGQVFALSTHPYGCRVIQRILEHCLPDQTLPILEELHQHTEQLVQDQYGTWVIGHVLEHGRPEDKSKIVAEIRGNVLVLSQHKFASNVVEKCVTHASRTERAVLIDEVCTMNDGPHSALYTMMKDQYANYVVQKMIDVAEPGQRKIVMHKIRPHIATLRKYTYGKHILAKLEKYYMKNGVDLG
The essentials: as §1

In the next assay the target is PUM1 PUF domain R4-RIF (Homo sapiens, UniProt Q14671 828-1176, N971R;H972I;Q975F). The essentials:
as §1

Another assay has as its target PUM1 PUF domain R5-GGE (Homo sapiens, UniProt Q14671 828-1176, C1007G;R1008G;Q1011E). The essentials: as §1
Another assay addresses PUM1 PUF domain R5-SED (Homo sapiens, UniProt Q14671 828-1176, C1007S;R1008E;Q1011D). The essentials: as §1
A further assay concerns the target PUM1 PUF domain R7-EFS (Homo sapiens, UniProt Q14671 828-1176, S1079E;N1080F;E1083S). The essentials:
as §1

Another assay concerns the target PUM1 PUF domain R1-RKV (Homo sapiens, UniProt Q14671 828-1176, S863R;R864K;Q867V). The essentials: as §1
Another assay addresses PUM1 PUF domain R8-RWF (Homo sapiens, UniProt Q14671 828-1176, N1122R;Y1123W;Q1126F). The essentials: as §1
A further assay concerns the target PUM1 PUF domain R7-TVW (Homo sapiens, UniProt Q14671 828-1176, S1079T;N1080V;E1083W). The essentials: as §1

As to “GGCUAGAACUAGUGGAUCCCCCGGCGCCCGGCGGCUCGAGCCCGGGUAAGUGUACAUAGUCUGCAUGCCGCCGGGCGCCAUGCCUGCAGGUCGACUCUAGAAAACAUG”, the binding signal in the assay with PUM1 PUF domain R4-DWA was 5.13 log2 enrichment (interaction score).
With “GGCUAGAACUAGUGGAUCCCCCGGCGCCCGGCGGCUCGAGCCCGGGUAAGUGUUAAUAGUCUGCAUGCCGCCGGGCGCCAUGCCUGCAGGUCGACUCUAGAAAACAUG”, the binding signal in the assay with PUM1 PUF domain R5-GKS was 3.25 log2 enrichment (interaction score); with PUM1 PUF domain R5-RQA, 5.37 log2 enrichment (interaction score).
For the sequence “GGCUAGAACUAGUGGAUCCCCCGGCGCCCGGCGGCUCGAGCCCGGGUAAGUGUAAGUAGUCUGCAUGCCGCCGGGCGCCAUGCCUGCAGGUCGACUCUAGAAAACAUG”, the binding signal was 2.9 log2 enrichment (interaction score) with PUM1 PUF domain R3-EWV, 4.58 log2 enrichment (interaction score) in the assay with PUM1 PUF domain R3-YCG, 5.41 log2 enrichment (interaction score) in the assay with PUM1 PUF domain R3-GWP and 2.83 log2 enrichment (interaction score) with PUM1 PUF domain R3-AIE.
Turning to “GGCUAGAACUAGUGGAUCCCCCGGCGCCCGGCGGCUCGAGCCCGGGUAAGUGUAAUUAGUCUGCAUGCCGCCGGGCGCCAUGCCUGCAGGUCGACUCUAGAAAACAUG”, the binding signal with PUM1 PUF domain R3-EWV is 2.82 log2 enrichment (interaction score); with PUM1 PUF domain R3-GWP it was 4.22 log2 enrichment (interaction score); with PUM1 PUF domain R3-ARI, 2.15 log2 enrichment (interaction score); with PUM1 PUF domain R3-RIY, 2.12 log2 enrichment (interaction score).
With “GGCUAGAACUAGUGGAUCCCCCGGCGCCCGGCGGCUCGAGCCCGGGUAAGUGUAAAUCGUCUGCAUGCCGCCGGGCGCCAUGCCUGCAGGUCGACUCUAGAAAACAUG”, the binding signal with PUM1 PUF domain R1-QRR is 5.33 log2 enrichment (interaction score); with PUM1 PUF domain R1-VKR, 3.48 log2 enrichment (interaction score); with PUM1 PUF domain R1-QIR, 3.53 log2 enrichment (interaction score).
“GGCUAGAACUAGUGGAUCCCCCGGCGCCCGGCGGCUCGAGCCCGGGUAAGUGUAAAUAGUCUGCAUGCCGCCGGGCGCCAUGCCUGCAGGUCGACUCUAGAAAACAUG”: the binding signal is 6.69 log2 enrichment (interaction score) in the assay with PUM1 PUF domain R3-GWP; 4.45 log2 enrichment (interaction score) with PUM1 PUF domain R3-ARI; 3.96 log2 enrichment (interaction score) with PUM1 PUF domain R6-TWG; 5.22 log2 enrichment (interaction score) with PUM1 PUF domain R4-RIF; 5.39 log2 enrichment (interaction score) in the assay with PUM1 PUF domain R4-DWA.
With “GGCUAGAACUAGUGGAUCCCCCGGCGCCCGGCGGCUCGAGCCCGGGUAAGUGUGAAUAGUCUGCAUGCCGCCGGGCGCCAUGCCUGCAGGUCGACUCUAGAAAACAUG”, the binding signal with PUM1 PUF domain R5-RQA was 0.37 log2 enrichment (interaction score); with PUM1 PUF domain R5-GGE, 3.62 log2 enrichment (interaction score); with PUM1 PUF domain R5-SED it was 5.49 log2 enrichment (interaction score).
In the case of “GGCUAGAACUAGUGGAUCCCCCGGCGCCCGGCGGCUCGAGCCCGGGUAAGUCUAAAUAGUCUGCAUGCCGCCGGGCGCCAUGCCUGCAGGUCGACUCUAGAAAACAUG”, in the assay with PUM1 PUF domain R7-EFS, the binding signal is 2.94 log2 enrichment (interaction score).
For the sequence “GGCUAGAACUAGUGGAUCCCCCGGCGCCCGGCGGCUCGAGCCCGGGUAAGUGUAAAUUGUCUGCAUGCCGCCGGGCGCCAUGCCUGCAGGUCGACUCUAGAAAACAUG”, the binding signal in the assay with PUM1 PUF domain R1-QRR was 1.96 log2 enrichment (interaction score); in the assay with PUM1 PUF domain R1-VKR it was 1.61 log2 enrichment (interaction score); in the assay with PUM1 PUF domain R1-RKV it was 3.41 log2 enrichment (interaction score).
For “GGCUAGAACUAGUGGAUCCCCCGGCGCCCGGCGGCUCGAGCCCGGGUAAGUGUCAAUAGUCUGCAUGCCGCCGGGCGCCAUGCCUGCAGGUCGACUCUAGAAAACAUG”, the binding signal with PUM1 PUF domain R5-GKS was 0.75 log2 enrichment (interaction score); with PUM1 PUF domain R5-RQA, 4.83 log2 enrichment (interaction score).
In the case of “GGCUAGAACUAGUGGAUCCCCCGGCGCCCGGCGGCUCGAGCCCGGGUAAGCGUAAAUAGUCUGCAUGCCGCCGGGCGCCAUGCCUGCAGGUCGACUCUAGAAAACAUG”, the binding signal in the assay with PUM1 PUF domain R8-RWF is 5.22 log2 enrichment (interaction score).
Consider “GGCUAGAACUAGUGGAUCCCCCGGCGCCCGGCGGCUCGAGCCCGGGUAAGUUUAAAUAGUCUGCAUGCCGCCGGGCGCCAUGCCUGCAGGUCGACUCUAGAAAACAUG”, for which the binding signal in the assay with PUM1 PUF domain R7-TVW is 3 log2 enrichment (interaction score).
“GGCUAGAACUAGUGGAUCCCCCGGCGCCCGGCGGCUCGAGCCCGGGUAAGUGUAAAUGGUCUGCAUGCCGCCGGGCGCCAUGCCUGCAGGUCGACUCUAGAAAACAUG”: the binding signal with PUM1 PUF domain R1-VKR is 0.84 log2 enrichment (interaction score); with PUM1 PUF domain R1-RKV, 0.48 log2 enrichment (interaction score).
